The list is not random: actives were taken first. Their share in the collection is about 18%.
TDP1 cell CPT: DT40-hTDP1 cell growth loss with CPT; chicken DT40 Tdp1-/-;hTDP1 cells + 20 nM CPT, ATP luminescence, 48 h; Potency, µM (highest dose often 46.2 µM), inactives show top-dose activity change, negative = growth inhibition, actives largely listed as inhibitors; 420,000 tested, 12% active; AID 686979; also: potency is read from the fitted curve at half-maximal effect; nearly all actives have a fitted effect of over 55% in size
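Chicken DT40 Tdp1-/- cells stably complemented with human TDP1 were seeded at 400 cells/well in medium containing 20 nM camptothecin, exposed to pin-transferred compounds, and grown at 37 °C for at least 48 hr. Viability was read as ATP luminescence.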
DT40 TDP1 no CPT: qHTS for Inhibitors of human tyrosyl-DNA phosphodiesterase 1 (TDP1): qHTS in cells in absence of CPT; 420,000 tested, 15% active; Potency, µM (highest dose often 46.2 µM), for the others: at the top dose activity change, negative = growth inhibition, actives largely listed as inhibitors; DT40 Tdp1-/- hTDP1 cells, no CPT, ATP luminescence, 48 h; also: potency is read from the fitted curve at half-maximal effect; nearly all actives have a fitted effect of over 55% in size
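Chicken DT40 Tdp1-/- cells stably complemented with human TDP1 were seeded at 400 cells/well with DMSO in place of 20 nM camptothecin. After compound pinning, cells grew at least 48 hr at 37 °C; viability read by CellTiter-Glo luminescence.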
TDP1 block: TDP1 (human) enzyme inhibition; Q9NUW8; Potency, µM (series often up to 130 µM), without a hit: top-dose activity change, negative = inhibition, actives largely listed as inhibitors; 350,000 tested, 0.28% active; recombinant TDP1, AlphaScreen DNA substrate cleavage; AID 485290; also: potency is read from the fitted curve at half-maximal effect; nearly all actives have a fitted effect of over 40% in size
Target sequence (Q9NUW8 whole entry, looked up): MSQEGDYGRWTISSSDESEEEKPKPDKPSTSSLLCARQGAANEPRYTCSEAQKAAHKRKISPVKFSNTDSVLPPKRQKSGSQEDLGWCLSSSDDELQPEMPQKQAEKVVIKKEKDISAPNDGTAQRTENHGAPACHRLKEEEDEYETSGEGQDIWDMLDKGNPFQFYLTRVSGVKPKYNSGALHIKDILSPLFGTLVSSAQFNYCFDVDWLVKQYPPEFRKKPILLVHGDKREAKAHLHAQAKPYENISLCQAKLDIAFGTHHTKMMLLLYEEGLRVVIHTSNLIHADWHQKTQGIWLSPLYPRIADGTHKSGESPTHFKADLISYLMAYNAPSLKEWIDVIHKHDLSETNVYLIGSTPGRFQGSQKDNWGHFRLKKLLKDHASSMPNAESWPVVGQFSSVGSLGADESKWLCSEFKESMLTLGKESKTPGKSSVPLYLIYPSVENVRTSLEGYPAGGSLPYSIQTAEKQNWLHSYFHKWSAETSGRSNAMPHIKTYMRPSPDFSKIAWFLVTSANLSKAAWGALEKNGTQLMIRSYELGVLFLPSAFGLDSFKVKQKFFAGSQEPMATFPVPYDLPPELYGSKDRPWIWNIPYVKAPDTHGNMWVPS
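AlphaScreen read-out: signal falls as enzyme removes the 3' tyrosine-FITC from a 5'-biotinylated DNA oligo (15 nM, 5 min, RT). Enzyme was E. coli-made recombinant Tdp1 at 1 nM, exposed to compound for 15 min beforehand; beads 10 ug/ml, 10 min.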
CtBP-E1A inh: blocks the CtBP interaction with E1A | AlphaScreen GST-E1A/His-CtBP binding, 1536-well; active compounds read low | 340,000 tested, 0.49% active | activity change, % (no concentration beside the values); in the data active = activity change below about -65%; inconclusive = mostly about -30% to -63%
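Protein mix (5X: 125 nM each GST-E1A, His-CtBP) was incubated with pinned compound 2 h at 37 deg C in dark, in 50 mM Tris pH 8.0 buffer with 300 mM NaCl. Glutathione donor and nickel acceptor beads followed; AlphaScreen signal read after 1 h.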
IL1B secr inh: inhibitors of inflammasome signaling (IL-1 beta secretion) | THP-1 LPS/ATP IL-1B secretion, AlphaLISA, 16 h; active compounds read low | 360,000 tested, 4.7% active | activity change, % at 57.5 µM; in the data active = activity change below about -50%; inconclusive = mostly about -30% to -49%
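Secreted IL-1B measured by AlphaLISA bead assay after 16 h compound exposure of THP-1 cells; compounds (final up to 57.5 uM) added 1 h before LPS (250 ng/mL) and ATP (1.25 mM) stimulation; lower signal means less secretion.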
Six1-Eya2 blk: blocks human Six1 binding to Eya2. AlphaScreen GST-Six1/His-Eya2 binding, biochemical; active compounds read low. 360,000 tested, 0.56% active. activity change, % (test concentration not listed). AID 651725; in the data active = activity change below about -65%; inconclusive = mostly about -30% to -63%
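AlphaScreen luminescence read after one hour at 37 °C in darkness. Pin-transferred compounds met GST-Six1 and His-Eya2 protein (5X stock 250 nM/500 nM) plus glutathione donor and Ni-chelate acceptor beads (5X, 50 ug/mL).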
Starred values were filed as active, the others as inactive; ? = inconclusive; / = no result given; [ ] = remark or other dose. Unless noted, calls follow the shape of the dose curve; as a rule, active = well fitted curve in the direction sought with a large enough effect; inconclusive = small, poorly fitted or top-dose-only effect, or another doubt; inactive = no such curve, though single readings can be large; an effect the other way counts as inactive or inconclusive. % is scaled to controls: 0 for no effect and ±100 for the full control effect.

SMILES	TDP1 cell CPT	DT40 TDP1 no CPT	TDP1 block	CtBP-E1A inh	IL1B secr inh	Six1-Eya2 blk
CCNC(=O)c1cc2c(c(-c3cccc(-c4cc5ccccc5o4)c3)n1)[C@H](CCO)N(C(=O)NC(C)C)C2	21µM*	9.2µM*	/	-26	-23	-25
COc1ccc([C@H]2C[C@H](n3cc(COC(=O)c4ccccc4)nn3)[C@@H](O)CN2Cc2cccs2)cc1	?	18µM*	/	-10	-1	-6
Nc1ccc(-c2cnc(N)c(C(=O)c3cccnc3)n2)cn1	1.8µM*	3.7µM*	/	/	-91*	?
O=C(NC(c1ccc(Cl)cc1)c1cnccn1)C1CCN(CCOc2ccc(F)cc2)CC1 (stereo unspecified)	?	18µM*	/	2	?	-2
Cc1ccc(S(=O)(=O)Nc2nc(C)c(C(=O)Nc3ccccc3)s2)cc1	-10%	-8%	3%	/	29	-12
O=C(c1cn(-c2ccccc2)nc1-c1cccs1)N(CCO)Cc1ccccc1	-29%	18µM*	6%	8	-11	3
CC(C(=O)Nc1cccc(C#N)c1)n1nc(-c2ccccc2)c2c(c1=O)CCCC2 (stereo unspecified)	?	-24%	5%	/	/	/
CC(NC(=O)c1ccc(F)cc1)c1ccc(F)cc1 (stereo unspecified)	14%	12%	3%	8	36	4
C[C@@]12C=Cc3occc3[C@H]1CC[C@@]13C[C@@H](CC[C@H]12)[C@@](O)(CO)C3	/	/	11%	/	/	/
Cc1nc2cc(NC(=O)c3ccc(N4C(=O)CCC4=O)cc3)ccc2s1	7%	4%	0%	/	3	10
COc1cc(NC(=O)C/C(C)=N/NC(=O)C(=O)NCCO)c(OC)cc1Cl	?	-26%	/	10	4	-9
CC(NC(=O)c1ccc(CSc2nc3ccncc3n2Cc2ccc(F)cc2)cc1)c1ccccc1 (stereo unspecified)	?	?	3%	/	/	/
COc1cc([C@@H]2c3cc4c(cc3[C@@H](O[C@@H]3O[C@@H]5CO[C@@H](C)O[C@H]5[C@H](O)[C@H]3O)[C@H]3COC(=O)[C@H]23)OCO4)cc(OC)c1O	0.16µM*	0.16µM*	/	-5	37	-2
CCC(CC)NCCOC(=O)c1ccc([N+](=O)[O-])cc1	-3%	-10%	4%	/	-18	16
COc1ccc(/C=C/C(=O)c2ccccc2)c(OC)c1	-22%	-19%	2%	1	0	4
CCCCc1nnc(NC(=O)CN2C(=O)C3CCCCC3C2=O)s1 (stereo unspecified)	6%	3%	/	-3	8	4
Cc1cc(SCC(=O)Nc2ccc(O)cc2)n2nc(C)c(-c3ccccc3)c2n1	?	?	2%	?	-80*	?
CC(=O)c1ccc(S(=O)(=O)N2CCn3cccc3C2c2ccccc2F)cc1 (stereo unspecified)	?	-44%	8%	/	/	/
CC(C)(C)C(=O)N1CCN(c2ccc([N+](=O)[O-])cc2-n2cccc2)CC1	?	21µM*	6%	-17	-5	-6
COCc1ccc(CN2CCc3c([nH]c4ccccc34)C2C(C)(C)C)o1 (stereo unspecified)	?	?	-8%	-13	-53*	-14
O=C(CSc1nnc(CNC(=O)c2c(F)cccc2Cl)o1)Nc1ccc2c(c1)OCO2	-13%	5%	4%	-26	-11	0
COc1ccc(C(=O)N2CCCCCCC2)cc1OC1CCN(C(C)C)CC1	-7%	0%	4%	1	-2	4
CCC(Sc1nc2c(sc3ccccc32)c(=O)n1CCc1ccc(OC)c(OC)c1)C(=O)N(CC)CC (stereo unspecified)	6.5µM*	5.8µM*	4%	/	/	/
COc1ccc(C(=O)CSc2nc3ccc([N+](=O)[O-])cc3[nH]2)cc1	?	16µM*	5%	-10	-2	-4
CC1CCN(S(=O)(=O)c2ccc(NC(=O)C3CSC4(C)CCC(=O)N34)cc2)CC1 (stereo unspecified)	?	10µM*	/	0	-6	-8
SMILES	TDP1 cell CPT	DT40 TDP1 no CPT	TDP1 block	CtBP-E1A inh	IL1B secr inh	Six1-Eya2 blk
Cc1ccc(OCC(=O)N(Cc2ccco2)c2ccccn2)cc1	?	-5%	-5%	/	/	/
O=C(NCCCc1nc2ccccc2n1CCOc1ccccc1)C1CCCCC1	-28%	-26%	0%	/	/	/
O=C(O)c1ccc(Nc2nc3ccccc3nc2NS(=O)(=O)c2cccs2)cc1	-12%	15%	1%	-4	4	6
CN(C)c1ccc(/C=C/c2ccnc3ccc(N)cc23)cc1	18µM*	?	/	/	/	/
O=C(Nc1cccc(S(=O)(=O)N2CCCC2)c1)c1cccnc1	-18%	0%	1%	-5	36	-7
CCOC(=O)C1=C(CN2CCN(c3ccccc3)CC2)NC(=O)NC1c1ccc(C)cc1 (stereo unspecified)	26µM*	?	5%	/	/	/
CCCCN1CC(COCc2ccccc2)Oc2cccc(Oc3ccc(F)cc3)c2S1(=O)=O (stereo unspecified)	?	?	/	15	28	9
Cc1ccccc1Cn1c(SCc2ccc(C(=O)NCc3cccs3)cc2)nc2ccncc21	21µM*	18µM*	7%	/	/	/
Cc1ccc2cc(C#N)c(SCC(=O)N3CCCc4ccccc43)nc2c1C	21µM*	8.2µM*	3%	-8	34	-6
Cc1ccc(C)c(N2CCN(CCCNC(=O)Cn3ncc4c([nH]c5ccccc54)c3=O)CC2)c1	15µM*	21µM*	6%	/	/	/
Cc1cccc(C(=O)NCc2nc(-c3cccc(NC(=O)c4ccoc4C)c3)oc2C)n1	2%[9.04 µM]	13µM*	/	/	/	/
COc1ccc(/C(C)=N/OCC(=O)N2CC3(C)CC2CC(C)(C)C3)cc1 (stereo unspecified)	?	?	-1%	12	-78*	-1
O=C(Nc1cccc(S(=O)(=O)N2CCCC2)c1)c1ccc2ccccc2n1	21µM*	23µM*	5%	-18	?	-15
CSc1cccc(NC(=O)C2CCN(S(=O)(=O)c3ccc4c(c3)CCCN4C(=O)C3CCC3)CC2)c1	?	12µM*	0%	/	/	/
Cc1ccccc1NC(=O)c1sc2nc3c(cc2c1N)CN(Cc1ccccc1)CC3	?	18µM*	6%	/	/	/
C[C@@H]1CCCCO[C@H](CN(C)C(=O)Nc2ccc3c(c2)OCO3)[C@@H](C)CN([C@H](C)CO)C(=O)c2cc(NS(=O)(=O)c3ccc(F)cc3)ccc2O1	?	21µM*	/	2	-29	-6
Cc1ccc(S(=O)(=O)N2C[C@]3(O)C[C@@H]4C(=O)N(c5ccccc5)C(=O)[C@@H]4C[C@]3(OC(=O)NC3CCCC3)C2)cc1	?	21µM*	/	-17	-1	1
COc1cc(/C=C2\CC(C(C)(C)C)C/C(=C\c3cc(OC)c(OC)c(OC)c3)C2=O)cc(OC)c1OC (stereo unspecified)	15µM*	9.2µM*	/	3	-98*	-12
Cc1nc2ccccn2c1-c1csc(Nc2ccc(C(=O)O)cc2)n1	2.9µM*	3.7µM*	/	-30	95	-17
COC(=O)c1cc(S(=O)(=O)NCC(C)c2ccccc2)cn1C (stereo unspecified)	-20%	-9%	0%	-4	22	1

Assay outcomes: PubChem BioAssay, National Center for Advancing Translational Sciences (NCATS)
